Test results: PubChem BioAssay
Several values for one entry are separate records, joined by “and”; a condition that tells them apart may be missing. Equal values may be shown once. Records with an inconclusive call do not appear. Activity calls are given as the source filed them.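 How the source made its calls, unless noted: active means normalized viability below 100% at a tested concentration; inactive means the rest.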

Experiments:
[1] = growth inhibition of DIPG glioma cells, dose response, cell-based, SU-DIPG-XVII, MIPE5.0, CellTiter-Glo, qHTS (AID 1347060; cut-off not given, nearly all actives have AC50 up to about 26 µM;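 on AC50: cells exposed to compound for 48 hours before viability readout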); details: SU-DIPG-XVII viability, CellTiter-Glo ATP luminescence
[2] = growth inhibition of DIPG glioma cells, dose response, cell-based, JHH-DIPG-1, MIPE4.0, CellTiter-Glo, qHTS (AID 1347062; cut-off not given, nearly all actives have AC50 up to about 27 µM;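 on AC50: cells exposed to compound for two days before readout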); details: JHH-DIPG-1 viability, CellTiter-Glo ATP luminescence
[3] = growth inhibition of DIPG glioma cells, dose response, cell-based, SU-DIPG-IV, MIPE4.0, CellTiter-Glo, qHTS (AID 1347063; cut-off not given, nearly all actives have AC50 up to about 30 µM;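 further: compound exposure lasted 48 hours before the viability readout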); details: SU-DIPG-IV viability, CellTiter-Glo ATP luminescence
[4] = growth inhibition of DIPG glioma cells, dose response, cell-based, SU-DIPG-XIII, MIPE5.0, CellTiter-Glo, qHTS (AID 1347064; cut-off not given, nearly all actives have AC50 up to about 23 µM;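 on AC50: cells exposed to compound for 48 hours before the viability read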); details: SU-DIPG-XIII viability, CellTiter-Glo ATP luminescence
[5] = viability loss in pontine glioma line – cell-based, SU-DIPG-XXV, MIPE5.0, CellTiter-Glo, qHTS, dose response (AID 1347065; cut-off not given, nearly all actives have AC50 up to about 26 µM;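 further: cells exposed to compound for 48 hours before ATP readout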); details: CellTiter-Glo ATP luminescence
[6] = JHH-DIPG-1 glioma cell viability, MIPE5.0 library, CellTiter-Glo luminescence, qHTS (AID 1347067; cut-off not given, nearly all actives have AC50 up to about 26 µM;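 further: cells exposed to compound for 48 hours before readout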); details: JHH-DIPG-1 glioma viability, CellTiter-Glo ATP luminescence
[7] = SU-DIPG-XXV glioma cell viability, MIPE5.0 library, qHTS (AID 1347068; cut-off not given, nearly all actives have IC50 up to about 30 µM;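 on IC50: cells exposed to compound for 48 hours before viability readout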)
[8] = sensitizers of A549 cells to miR-34 induction, primary screen, imaging, A549 dox-inducible miR-34, nuclei and caspase counts (AID 1347080;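 active means compounds whose cell count with miR-34 switched on is under 0.7 times the count with it off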); details: A549 miR-34 inducible, Hoechst nuclei count, 48 h
[9] = survival rescue of mitochondrial mutant cells in low glucose, primary screen, MELAS cybrids, Rieske KO mouse fibroblasts, CellTiter-Glo (AID 1508586;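 active means mean z-score across replicates of 1.96 or higher in either the MELAS or the Rieske mutant cell line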;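 further: z relative to plate mean and SD of compound and empty wells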)
[10] = ovarian cancer cell viability with rucaparib, profiling panel, oncology-focused library, rucaparib conditional (AID 1508598); details: patient-derived ovarian cancer cells, CellTiter-Glo viability, 144 h, stronger effect = lower value
[11] = SU-DIPG-VI glioma cell viability, MIPE4.0 library, CellTiter-Glo luminescence, qHTS (AID 1347066; cut-off not given, nearly all actives have AC50 up to about 30 µM;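 further: cells exposed to compound for 48 hours before readout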); details: CellTiter-Glo ATP luminescence
[12] = modifiers of HSF1 nuclear foci, imaging, Selleck Cancer Library (AID 1347162; in the data active means plate-normalised HSF1 focus index below about 0.46); details: human cells, at 10 µM; SSMD: measured here: HSF1 foci SSMD mean; cell count: measured here: cell number; plate-normalised HSF1 focus index: stronger effect = lower value
[13] = stronger effect = lower value, cell number ratio, induced over uninduced
[14] = measured here: relative caspase fold change +Dox/-Dox
[15] = measured here: total cells with miR-34 induction, stronger effect = lower value
[16] = measured here: total cells without miR-34 induction
[17] = MELAS cybrid survival, CellTiter-Glo 48 h, stronger effect = higher value
[18] = Rieske KO mouse fibroblast survival, CellTiter-Glo 72 h
[19] = at 0.000305 µM, OCI-C5x cells, with rucaparib 10 µM, 100% = cells with rucaparib alone
[20] = at 0.000305 µM, OCI-C5x cells, without rucaparib
[21] = at 0.000305 µM, OCI-P5x cells, with rucaparib 20 µM, 100% = cells with rucaparib alone
[22] = at 0.000305 µM, OCI-P5x cells, without rucaparib
[23] = at 0.00122 µM, OCI-C5x cells, with rucaparib 10 µM, 100% = cells with rucaparib alone
[24] = at 0.00122 µM, OCI-C5x cells, without rucaparib
[25] = at 0.00122 µM, OCI-P5x cells, with rucaparib 20 µM, 100% = cells with rucaparib alone
[26] = at 0.00122 µM, OCI-P5x cells, without rucaparib
[27] = at 0.00488 µM, OCI-C5x cells, with rucaparib 10 µM, 100% = cells with rucaparib alone
[28] = at 0.00488 µM, OCI-C5x cells, without rucaparib
[29] = at 0.00488 µM, OCI-P5x cells, with rucaparib 20 µM, 100% = cells with rucaparib alone
[30] = at 0.00488 µM, OCI-P5x cells, without rucaparib
[31] = at 0.0195 µM, OCI-C5x cells, with rucaparib 10 µM, 100% = cells with rucaparib alone
[32] = at 0.0195 µM, OCI-C5x cells, without rucaparib
[33] = at 0.0195 µM, OCI-P5x cells, with rucaparib 20 µM, 100% = cells with rucaparib alone
[34] = at 0.0195 µM, OCI-P5x cells, without rucaparib
[35] = at 0.0781 µM, OCI-C5x cells, with rucaparib 10 µM, 100% = cells with rucaparib alone
[36] = at 0.0781 µM, OCI-C5x cells, without rucaparib
[37] = at 0.0781 µM, OCI-P5x cells, with rucaparib 20 µM, 100% = cells with rucaparib alone
[38] = at 0.0781 µM, OCI-P5x cells, without rucaparib
[39] = at 0.313 µM, OCI-C5x cells, with rucaparib 10 µM, 100% = cells with rucaparib alone
[40] = at 0.313 µM, OCI-C5x cells, without rucaparib
[41] = at 0.313 µM, OCI-P5x cells, with rucaparib 20 µM, 100% = cells with rucaparib alone
[42] = at 0.313 µM, OCI-P5x cells, without rucaparib
[43] = at 1.25 µM, OCI-C5x cells, with rucaparib 10 µM, 100% = cells with rucaparib alone
[44] = at 1.25 µM, OCI-C5x cells, without rucaparib
[45] = at 1.25 µM, OCI-P5x cells, with rucaparib 20 µM, 100% = cells with rucaparib alone
[46] = at 1.25 µM, OCI-P5x cells, without rucaparib
[47] = at 5 µM, OCI-C5x cells, with rucaparib 10 µM, 100% = cells with rucaparib alone
[48] = at 5 µM, OCI-C5x cells, without rucaparib
[49] = at 5 µM, OCI-P5x cells, with rucaparib 20 µM, 100% = cells with rucaparib alone
[50] = at 5 µM, OCI-P5x cells, without rucaparib

CC(C)c1nn(-c2c(Cl)cccc2Cl)c2nc(Cc3ccc(OCCO)cc3)[nH]c(=O)c12
active: AC50 [1] 0.0417 µM | AC50 [2] 0.118 µM | AC50 [3] 0.0833 µM | AC50 [4] 0.0468 µM | AC50 [5] 0.0417 µM | AC50 [6] 0.0468 µM | IC50 [7] 0.0833 µM

O=C(Nc1cn[nH]c1-c1nc2ccc(CN3CCOCC3)cc2[nH]1)NC1CC1
active: AC50 [1] 1.66 µM | AC50 [2] 10.5 µM | AC50 [3] 1.32 µM | AC50 [4] 5.9 µM | AC50 [5] 0.661 µM | AC50 [6] 1.86 µM | IC50 [7] 8.33 µM | z-score [9, 17] 2.04 | viability [10, 35] 82% | viability [10, 38] 76.9% | viability [10, 39] 89.8% | viability [10, 42] 66.7% | viability [10, 43] 36.1% | viability [10, 44] 48.8% | viability [10, 46] 53.2% | viability [10, 47] 26.8% | viability [10, 48] 18.2% | viability [10, 49] 39.6% | viability [10, 50] 18.8%
-1.89: z-score [9, 18]
0.829: fold change [8, 14]
1190: cell count [8, 15]
1110: cell count [8, 16]
inactive: fold change [8, 13] 1.08 | viability [10, 19] 103% | viability [10, 20] 125% | viability [10, 21] 120% | viability [10, 22] 122% | viability [10, 23] 128% | viability [10, 24] 132% | viability [10, 25] 111% | viability [10, 26] 116% | viability [10, 27] 116% | viability [10, 28] 119% | viability [10, 29] 116% | viability [10, 30] 118% | viability [10, 31] 102% | viability [10, 32] 111% | viability [10, 33] 120% | viability [10, 34] 105% | viability [10, 36] 108% | viability [10, 37] 111% | viability [10, 40] 104% | viability [10, 41] 109% | viability [10, 45] 118%

C=CC(=O)Nc1cc2c(Nc3ccc(F)c(Cl)c3)ncnc2cc1C#CC(C)(C)N1CCN(C)CC1
active: AC50 [1] 2.95 µM | AC50 [2] 5.26 µM | AC50 [3] 1.87 µM | AC50 [4] 4.68 µM | AC50 [5] 5.9 µM | AC50 [11] 5.9 µM | AC50 [6] 4.17 µM | IC50 [7] 7.42 µM

COc1cc2c(Nc3ccc(Cl)c(Cl)c3F)ncnc2cc1OCC1C[C@@H]2CN(C)C[C@@H]2C1 (stereo not given in full)
active: AC50 [1] 5.25 µM | AC50 [2] 18.7 µM | AC50 [3] 6.62 µM | AC50 [4] 8.33 µM | AC50 [5] 7.42 µM and 8.33 µM | AC50 [6] 4.68 µM and 2.35 µM | IC50 [7] 18.6 µM and 16.6 µM

COc1cc2nccc(Oc3ccc(NC(=O)NC4CC4)c(Cl)c3)c2cc1C(N)=O
1.21: fold change [8, 14]
0.105: z-score [9, 18]
2.76: SSMD [12]
6040: cell count [8, 16]
inactive: fold change [8, 13] 0.924 | plate-normalised HSF1 focus index [12] 1.14 | z-score [9, 17] -0.303 | viability [10, 19] 125% | viability [10, 20] 110% | viability [10, 21] 111% | viability [10, 22] 105% | viability [10, 23] 100% | viability [10, 24] 110% | viability [10, 25] 112% | viability [10, 26] 114% | viability [10, 27] 108% | viability [10, 28] 103% | viability [10, 29] 110% | viability [10, 30] 112% | viability [10, 31] 103% | viability [10, 32] 113% | viability [10, 33] 117% | viability [10, 34] 114% | viability [10, 35] 103% | viability [10, 36] 112% | viability [10, 37] 111% | viability [10, 38] 111% | viability [10, 39] 108% | viability [10, 40] 110% | viability [10, 41] 108% | viability [10, 42] 110% | viability [10, 43] 126% | viability [10, 44] 111% | viability [10, 45] 119% | viability [10, 46] 112% | viability [10, 47] 142% | viability [10, 48] 111%
6600: cell count [12]
5580: cell count [8, 15]
active: AC50 [1] 2.09 µM | AC50 [2] 2.35 µM | AC50 [3] 4.69 µM | AC50 [4] 4.68 µM | AC50 [5] 2.35 µM | viability [10, 49] 91.4% | viability [10, 50] 88.9%

CNC(=O)c1nn(C)c2c1C(C)(C)Cc1cnc(Nc3ccc(N4CCN(C)CC4)cc3)nc1-2
inactive: fold change [8, 13] 1.12
active: AC50 [1] 5.9 µM | AC50 [2] 2.35 µM | AC50 [3] 14.8 µM | AC50 [4] 6.61 µM | AC50 [5] 2.35 µM | AC50 [6] 8.33 µM | IC50 [7] 9.34 µM | z-score [9, 17] 4.48
-3.65: z-score [9, 18]
0.794: fold change [8, 14]
1220: cell count [8, 15]
1090: cell count [8, 16]

OCc1ccc(-c2ccc(-c3ccc(CO)s3)o2)s1
active: AC50 [1] 14.8 µM | AC50 [2] 20.9 µM | AC50 [3] 18.7 µM | AC50 [4] 16.6 µM | AC50 [5] 23.5 µM | AC50 [6] 16.6 µM
0.768 and 1.19: fold change [8, 14]
3070 and 2470: cell count [8, 15]
inactive: fold change [8, 13] 0.99 and 0.88 | z-score [9, 17] -0.467
0.342: z-score [9, 18]
3100 and 2800: cell count [8, 16]

O=C(O)c1ccccc1C(=O)Nc1ccc(-c2ccccc2)cc1
inactive: outcome [1] | outcome [2] | outcome [3] | outcome [4] | outcome [5] | outcome [6] | outcome [7]
